Growth data for 40 molecules are collected here from PubChem BioAssay (NCI).

The panel holds about 83,000 compounds, 20% with a hit somewhere; the sample as a whole holds those more often.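 Interpretation: 100, growth as untreated; towards 0, rising growth inhibition; 0, no net growth; 0 to -100, cell death. Compounds scoring below 10 were considered active.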 Values without a mark were called inactive. Active and inactive are the calls of the source.

For this assay, the system named is HL-60(TB) leukemia. The assay is described as follows: NCI-60 one-dose screen, 48 h (100 = growth as untreated, 0 = no growth, -100 = all killed). The note with it: 10 µM unless noted.
Take `C/C(=C(/c1ccccc1)c1ccc(N2C(=O)c3cccc4c(NCc5ccccc5)ccc(c34)C2=O)cc1)c1ccccc1`: the growth was 103%. In the case of `COc1ccc(C(=O)CC(c2ccccc2)C(C#N)c2ccccc2)cc1` (stereo not given) it was 87.3%; in that of `Cc1csc2ccc(Cl)cc12`, 110%; in that of `CCn1c2ccccc2c2cc(C(O)c3cccc4ncccc34)ccc21` (stereo not given), 10.5%. As for `COc1ccc(Nc2ncc(C(N)=O)c(NCCCNC(=O)C3CCC3)n2)cc1`, the figure is 46.6%.

Regarding `CCc1c(C(=O)NCc2c(O)ccc3cccc(O)c23)[nH]c(C)c1C(C)=O`, the growth is 41.5%. `Cc1cccc(NC(=O)[C@@H]2c3ccccc3C(=O)N(c3ccc(Cl)cc3)[C@H]2c2ccc(Cl)cc2)n1`: the growth was 36.2%.

For `O=C(/C=C/c1c[nH]c2ccccc12)c1cc2ccccc2o1`, the growth was 37.9%.

Consider `Cc1nn(-c2ccccc2)c2c1oc(=O)c1cc(Cl)ccc12`, for which the growth is 84.3%.

For the molecule `CCCCCCCCCCCCCCCC[N+]1(C)CCN(SN2CC[N+](C)(CCCCCCCCCCCCCCCC)CC2)CC1`, the growth was 0.773% (active). As for `COc1ccc(/C=C2\CS(=O)(=O)C/C(=C\c3ccc(OC)cc3)C2=O)cc1`, the growth is -29.8% (active). In the case of `COc1ccc(/C(C)=C(\c2ccc(Cl)cc2)c2ccc(OCCCN(C)C)cc2)cc1F` it was 66.2%. As for `COc1ccc(C2CC(c3cccs3)=NN2c2ccc(S(=O)(=O)NC(=O)NCc3cccc(OC)c3)cc2)cc1` (stereo not given), the figure is 103%; as for `O=C(O)CSCC(=O)Nc1cc(C(F)(F)F)ccc1Cl`, 102%; as for `C=C1C(=O)O[C@H]2[C@H]1CC/C(COC(=O)NCc1ccc(Cn3c(=O)sn(CCCCC)c3=O)cc1)=C\CC[C@@]1(C)O[C@@H]21`, -40.4% (active).

Take `CC(C)(C)c1ccc([I+]c2ccc(C(C)(C)C)cc2)cc1`: the growth is -38.7% (active). As for `COC(=O)c1c2c(c(C)[n+]([O-])c1C)C(=O)C(NCc1ccccc1)=CC2=O`, the figure is -2.98% (active); as for `CS(=O)(=O)c1ccc(C(=O)N2N=C(c3ccccc3)CC2c2ccc3c(c2)OCO3)cc1` (stereo not given), 37%. Turning to `O=C(NCCNC(=O)Oc1cccc2ccccc12)Oc1cccc2ccccc12`, the growth was 79.7%. In the case of `CCOc1ncc([N+](=O)[O-])c(OCC)n1` it was 108%. In the case of `Cn1c(/C=C(\C#N)c2cccc(C(F)(F)F)c2)nc2c(N3CCOCC3)nc(Cl)nc21` it was -25.2% (active). In the case of `O=C1NC(=O)C(c2ccccc2)(c2ccccc2)N1Cc1cn(-c2c3ccccc3nc3ccccc23)nn1` it was 73.3%. Take `COc1cc2nc(SCc3cc(OC)c(OC)c(OC)c3)n(Cc3ccccc3)c(=O)c2cc1OC`: the growth was 11.9%. In the case of `C1=C(Cc2ccccc2)n2cnc3ncnc(c32)S1` it was 75.1%. In the case of `CCN(CC)CCOc1ccc(Nc2ncc3cc(-c4c(Cl)cccc4Cl)c(=O)n(CCOC)c3n2)cc1` it was -19.2% (active); in that of `NC(N)=N/N=C/c1cccc(Br)c1`, 95.3%; in that of `O=C(NC1CC1)c1ccc(-c2nc3ccc4[nH]ncc4c3c3c2CCCC3)cc1`, 28.6%. In the case of `CCN(CC)CCN1C(=O)c2cccc3c(-c4ccc5c(c4)ncn5C4CCCCC4)ccc(c23)C1=O` it was -15.2% (active); in that of `COc1cccc(C(=O)NCCNc2cc(-c3cn(-c4ccccc4)nc3-c3cccc(OC)c3)ccn2)c1`, 41.5%; in that of `N#Cc1ccc(O)c(C2=NCC(Cc3ccccc3)O2)c1` (stereo not given), 44%. Consider `O=C1C(=O)N(CCCCn2cc(-c3ccccc3)nn2)c2ccccc21`, for which the growth was 118%. As for `COc1ccc(N=Nc2ccc(O)c(=O)cc2)cc1`, the figure is -33.2% (active). As for `Oc1ccccc1-c1nnc(Cn2c(Cc3cccc4ccccc34)nc3ccccc32)o1`, the figure is 96%; as for `C=CCOc1cccc(/C=C2\SC(=Nc3ccc(O)cc3)NC2=O)c1`, -16.8% (active).

As for `NC(=O)/C=C/C(=O)c1c(Cl)cccc1Cl`, the growth was -21.6% (active). In the case of `CCN(CC)CCNc1ccc(Cl)cc1Cl` it was 92.9%; in that of `CC[C@H]1OC(=O)[C@H](C)[C@@H](O[C@H]2C[C@@](C)(OC)[C@@H](O)[C@H](C)O2)[C@H](C)[C@@H](O[C@@H]2O[C@H](C)C[C@H](N(C)C)[C@H]2O)[C@](C)(O)C[C@H](C)CN(C)[C@H](C)[C@@H](O)[C@]1(C)O`, 89.9%; in that of `Nc1cc(C(F)(F)F)c(-c2cc(N3CCOCC3)nc(N3CCOCC3)n2)cn1`, -41.3% (active).

In the case of `CCOC(=O)OCC(=O)[C@@]1(O)CC[C@H]2[C@@H]3CCC4=CC(=O)CC[C@]4(C)[C@H]3[C@@H](O)C[C@@]21C`, the growth was 108%. Consider `CC1SC(c2ccc(Cl)cc2)N(CCc2cccs2)C1=O` (stereo not given), for which the growth was -3.88% (active).
